# Test results published in article PMC7862700, “An all-to-all approach to the identification of sequence-specific readers for epigenetic DNA modifications on cytosine”.
# Columns and labels:
# Assay in all cases: DAPPL (digital affinity profiling via proximity ligation, sequencing); 10 mM Tris-HCl pH 7.5, 50 mM NaCl, 1 mM DTT, 4% glycerol, room temperature, 30 min; GST-TFs on glutathione beads, 16-mer random dsDNA library, 0.1% formaldehyde crosslink after washing; high values mean tight binding
# Settings in all cases: protein: recombinant; tags: N-terminal GST; dsDNA, one strand shown
# [1] = target: T1, ERF (Homo sapiens, UniProt P50548 1-548)
# T1 sequence: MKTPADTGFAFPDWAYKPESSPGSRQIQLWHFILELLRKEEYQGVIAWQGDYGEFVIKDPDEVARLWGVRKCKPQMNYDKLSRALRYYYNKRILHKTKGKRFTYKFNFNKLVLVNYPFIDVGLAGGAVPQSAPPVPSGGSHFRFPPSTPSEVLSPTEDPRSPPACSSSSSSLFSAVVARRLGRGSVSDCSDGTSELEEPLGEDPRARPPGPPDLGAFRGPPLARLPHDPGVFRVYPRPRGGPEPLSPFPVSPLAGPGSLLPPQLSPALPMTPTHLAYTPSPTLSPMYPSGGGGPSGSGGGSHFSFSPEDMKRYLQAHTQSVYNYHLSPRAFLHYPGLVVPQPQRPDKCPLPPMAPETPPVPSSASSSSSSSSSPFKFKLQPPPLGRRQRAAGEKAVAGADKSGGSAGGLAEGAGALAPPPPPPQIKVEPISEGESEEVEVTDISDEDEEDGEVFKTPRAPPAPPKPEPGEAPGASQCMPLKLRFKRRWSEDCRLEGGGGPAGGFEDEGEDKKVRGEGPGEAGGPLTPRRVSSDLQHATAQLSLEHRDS
# In short: (§1)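 Binding signal is given per hexamer as its read frequency for a factor divided by its frequency in the tag-only sample. GST-fused human transcription factors were expressed in yeast, captured on glutathione beads, barcoded with DNA and pooled with that sample, then incubated with 200 nmole of a 16-mer random double-stranded DNA library in Tris/NaCl/DTT/glycerol buffer for 30 min at room temperature. The pools were then washed, crosslinked, proximity-ligated, amplified by PCR and sequenced on an Illumina NextSeq500.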
# [2] = target: T2, ETV3L (Homo sapiens, UniProt Q6ZN32 1-361)
# T2 sequence: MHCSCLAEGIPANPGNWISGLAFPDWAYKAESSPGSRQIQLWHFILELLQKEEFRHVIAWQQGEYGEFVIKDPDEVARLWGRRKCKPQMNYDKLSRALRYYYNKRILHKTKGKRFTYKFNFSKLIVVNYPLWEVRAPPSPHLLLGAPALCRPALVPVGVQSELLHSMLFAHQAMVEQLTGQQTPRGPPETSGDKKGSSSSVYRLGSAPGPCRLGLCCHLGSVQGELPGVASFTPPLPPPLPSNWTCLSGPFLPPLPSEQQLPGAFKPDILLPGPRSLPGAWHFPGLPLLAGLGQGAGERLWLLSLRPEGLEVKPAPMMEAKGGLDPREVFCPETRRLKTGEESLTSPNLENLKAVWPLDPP
# In short: as §1
# [3] = target: T3, ETS2 (Homo sapiens, UniProt P15036 1-469)
# T3 sequence: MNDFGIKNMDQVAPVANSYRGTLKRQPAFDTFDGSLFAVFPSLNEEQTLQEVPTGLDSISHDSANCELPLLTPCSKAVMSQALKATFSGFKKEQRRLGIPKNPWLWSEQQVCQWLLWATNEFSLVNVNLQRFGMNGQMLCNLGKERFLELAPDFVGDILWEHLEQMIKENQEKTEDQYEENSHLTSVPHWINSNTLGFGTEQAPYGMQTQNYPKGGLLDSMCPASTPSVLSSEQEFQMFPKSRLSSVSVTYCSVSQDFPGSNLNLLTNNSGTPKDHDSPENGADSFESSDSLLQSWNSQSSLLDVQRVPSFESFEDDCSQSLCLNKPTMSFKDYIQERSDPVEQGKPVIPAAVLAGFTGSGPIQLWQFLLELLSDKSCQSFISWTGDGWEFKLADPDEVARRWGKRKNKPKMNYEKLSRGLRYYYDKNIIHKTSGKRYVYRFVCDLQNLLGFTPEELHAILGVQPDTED
# In short: as §1
# [4] = target: T4, SPDEF (Homo sapiens, UniProt O95238 1-335)
# T4 sequence: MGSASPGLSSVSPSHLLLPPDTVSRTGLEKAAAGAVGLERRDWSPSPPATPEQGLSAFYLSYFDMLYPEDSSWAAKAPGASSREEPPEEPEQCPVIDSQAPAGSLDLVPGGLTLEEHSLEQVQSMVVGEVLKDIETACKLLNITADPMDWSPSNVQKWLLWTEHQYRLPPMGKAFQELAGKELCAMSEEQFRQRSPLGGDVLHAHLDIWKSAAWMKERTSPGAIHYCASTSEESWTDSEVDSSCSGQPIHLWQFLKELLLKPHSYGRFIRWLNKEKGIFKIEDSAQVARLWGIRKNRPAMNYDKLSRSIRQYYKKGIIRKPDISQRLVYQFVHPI
# In short: as §1
# [5] = target: T5, ETV7 (Homo sapiens, UniProt Q9Y603 1-341)
# T5 sequence: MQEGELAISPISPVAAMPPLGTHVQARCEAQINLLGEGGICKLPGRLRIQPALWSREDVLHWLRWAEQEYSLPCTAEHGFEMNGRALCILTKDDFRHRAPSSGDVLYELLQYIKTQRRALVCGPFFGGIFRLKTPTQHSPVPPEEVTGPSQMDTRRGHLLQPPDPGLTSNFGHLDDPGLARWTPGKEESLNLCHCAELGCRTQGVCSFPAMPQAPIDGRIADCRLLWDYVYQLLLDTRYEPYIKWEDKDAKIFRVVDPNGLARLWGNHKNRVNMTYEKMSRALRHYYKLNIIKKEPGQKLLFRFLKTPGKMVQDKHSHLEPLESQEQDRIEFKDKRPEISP
# In short: as §1
# [6] = target: T6, ELF5 (Homo sapiens, UniProt Q9UKW6-2 1-255)
# T6 sequence: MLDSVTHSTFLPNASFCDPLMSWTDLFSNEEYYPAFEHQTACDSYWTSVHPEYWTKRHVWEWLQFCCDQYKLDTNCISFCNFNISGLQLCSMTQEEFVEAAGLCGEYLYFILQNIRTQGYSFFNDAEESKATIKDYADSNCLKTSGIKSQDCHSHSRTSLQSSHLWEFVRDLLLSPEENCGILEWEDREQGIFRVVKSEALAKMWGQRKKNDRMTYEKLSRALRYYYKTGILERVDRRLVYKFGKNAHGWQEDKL
# In short: as §1
# [7] = target: T7, ETV3 (Homo sapiens, UniProt P41162-2 1-143)
# T7 sequence: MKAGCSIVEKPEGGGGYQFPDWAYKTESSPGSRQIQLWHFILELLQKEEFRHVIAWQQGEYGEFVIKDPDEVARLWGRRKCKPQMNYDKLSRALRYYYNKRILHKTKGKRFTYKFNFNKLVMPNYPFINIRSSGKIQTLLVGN
# In short: as §1
# [8] = target: ETV6 (Homo sapiens, UniProt P41212 1-452)
# In short: as §1
# ETV6, sequence (P41212 whole entry): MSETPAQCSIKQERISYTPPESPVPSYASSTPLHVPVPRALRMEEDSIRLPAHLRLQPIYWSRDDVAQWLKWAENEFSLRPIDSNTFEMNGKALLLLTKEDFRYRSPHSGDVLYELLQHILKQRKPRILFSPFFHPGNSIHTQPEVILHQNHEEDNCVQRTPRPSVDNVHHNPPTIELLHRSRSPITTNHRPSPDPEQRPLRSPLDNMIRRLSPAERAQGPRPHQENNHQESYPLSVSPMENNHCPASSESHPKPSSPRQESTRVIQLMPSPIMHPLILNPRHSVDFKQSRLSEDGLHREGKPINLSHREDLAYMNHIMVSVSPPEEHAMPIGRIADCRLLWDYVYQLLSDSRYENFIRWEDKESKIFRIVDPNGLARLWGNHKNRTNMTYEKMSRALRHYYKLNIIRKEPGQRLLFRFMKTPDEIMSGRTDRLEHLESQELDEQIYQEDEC
Sequence,binding signal [1],binding signal [2],binding signal [3],binding signal [4],binding signal [5],binding signal [6],binding signal [7],binding signal [8]
AAGCGG,"1.08 fold enrichment (6-mer frequency, TF over GST control)","1.17 fold enrichment (6-mer frequency, TF over GST control)","1.13 fold enrichment (6-mer frequency, TF over GST control)","1.08 fold enrichment (6-mer frequency, TF over GST control)","1.16 fold enrichment (6-mer frequency, TF over GST control)","1.13 fold enrichment (6-mer frequency, TF over GST control)","1.15 fold enrichment (6-mer frequency, TF over GST control)","1.23 fold enrichment (6-mer frequency, TF over GST control)"
TATGTG,"1.07 fold enrichment (6-mer frequency, TF over GST control)","1.02 fold enrichment (6-mer frequency, TF over GST control)","1.07 fold enrichment (6-mer frequency, TF over GST control)","1.09 fold enrichment (6-mer frequency, TF over GST control)","1.04 fold enrichment (6-mer frequency, TF over GST control)","1.01 fold enrichment (6-mer frequency, TF over GST control)","1.09 fold enrichment (6-mer frequency, TF over GST control)","1.07 fold enrichment (6-mer frequency, TF over GST control)"
AATTCT,"1.33 fold enrichment (6-mer frequency, TF over GST control)","1.29 fold enrichment (6-mer frequency, TF over GST control)","1.29 fold enrichment (6-mer frequency, TF over GST control)","1.23 fold enrichment (6-mer frequency, TF over GST control)","1.26 fold enrichment (6-mer frequency, TF over GST control)","1.22 fold enrichment (6-mer frequency, TF over GST control)","1.25 fold enrichment (6-mer frequency, TF over GST control)","1.25 fold enrichment (6-mer frequency, TF over GST control)"
AATGGG,"1.16 fold enrichment (6-mer frequency, TF over GST control)","1.15 fold enrichment (6-mer frequency, TF over GST control)","1.19 fold enrichment (6-mer frequency, TF over GST control)","1.12 fold enrichment (6-mer frequency, TF over GST control)","1.2 fold enrichment (6-mer frequency, TF over GST control)","1.2 fold enrichment (6-mer frequency, TF over GST control)","1.19 fold enrichment (6-mer frequency, TF over GST control)","1.2 fold enrichment (6-mer frequency, TF over GST control)"
TCGTTC,"1.36 fold enrichment (6-mer frequency, TF over GST control)","1.25 fold enrichment (6-mer frequency, TF over GST control)","1.2 fold enrichment (6-mer frequency, TF over GST control)","1.3 fold enrichment (6-mer frequency, TF over GST control)","1.15 fold enrichment (6-mer frequency, TF over GST control)","1.27 fold enrichment (6-mer frequency, TF over GST control)","1.26 fold enrichment (6-mer frequency, TF over GST control)","1.29 fold enrichment (6-mer frequency, TF over GST control)"
ACGGCT,"1.16 fold enrichment (6-mer frequency, TF over GST control)","1.23 fold enrichment (6-mer frequency, TF over GST control)","1.19 fold enrichment (6-mer frequency, TF over GST control)","1.18 fold enrichment (6-mer frequency, TF over GST control)","1.03 fold enrichment (6-mer frequency, TF over GST control)","1.07 fold enrichment (6-mer frequency, TF over GST control)","1.11 fold enrichment (6-mer frequency, TF over GST control)","1.16 fold enrichment (6-mer frequency, TF over GST control)"
TAATGT,"1.06 fold enrichment (6-mer frequency, TF over GST control)","1.11 fold enrichment (6-mer frequency, TF over GST control)","1.09 fold enrichment (6-mer frequency, TF over GST control)","1.12 fold enrichment (6-mer frequency, TF over GST control)","1.19 fold enrichment (6-mer frequency, TF over GST control)","1.07 fold enrichment (6-mer frequency, TF over GST control)","1.05 fold enrichment (6-mer frequency, TF over GST control)","1.09 fold enrichment (6-mer frequency, TF over GST control)"
TTCCGT,"1.61 fold enrichment (6-mer frequency, TF over GST control)","1.85 fold enrichment (6-mer frequency, TF over GST control)","1.94 fold enrichment (6-mer frequency, TF over GST control)","1.91 fold enrichment (6-mer frequency, TF over GST control)","1.6 fold enrichment (6-mer frequency, TF over GST control)","2.76 fold enrichment (6-mer frequency, TF over GST control)","2.16 fold enrichment (6-mer frequency, TF over GST control)","2.02 fold enrichment (6-mer frequency, TF over GST control)"
GTTTAC,"1.12 fold enrichment (6-mer frequency, TF over GST control)","1.12 fold enrichment (6-mer frequency, TF over GST control)","1.13 fold enrichment (6-mer frequency, TF over GST control)","1.12 fold enrichment (6-mer frequency, TF over GST control)","1.22 fold enrichment (6-mer frequency, TF over GST control)","1.13 fold enrichment (6-mer frequency, TF over GST control)","1.07 fold enrichment (6-mer frequency, TF over GST control)","1.19 fold enrichment (6-mer frequency, TF over GST control)"
CACGAC,"1.22 fold enrichment (6-mer frequency, TF over GST control)","1.26 fold enrichment (6-mer frequency, TF over GST control)","1.24 fold enrichment (6-mer frequency, TF over GST control)","1.19 fold enrichment (6-mer frequency, TF over GST control)","1.34 fold enrichment (6-mer frequency, TF over GST control)","1.24 fold enrichment (6-mer frequency, TF over GST control)","1.15 fold enrichment (6-mer frequency, TF over GST control)","1.24 fold enrichment (6-mer frequency, TF over GST control)"
TACTTA,"1.29 fold enrichment (6-mer frequency, TF over GST control)","1.2 fold enrichment (6-mer frequency, TF over GST control)","1.25 fold enrichment (6-mer frequency, TF over GST control)","1.14 fold enrichment (6-mer frequency, TF over GST control)","1.21 fold enrichment (6-mer frequency, TF over GST control)","1.14 fold enrichment (6-mer frequency, TF over GST control)","1.17 fold enrichment (6-mer frequency, TF over GST control)","1.28 fold enrichment (6-mer frequency, TF over GST control)"
GCGGAA,"1.19 fold enrichment (6-mer frequency, TF over GST control)","1.29 fold enrichment (6-mer frequency, TF over GST control)","1.42 fold enrichment (6-mer frequency, TF over GST control)","1.22 fold enrichment (6-mer frequency, TF over GST control)","1.26 fold enrichment (6-mer frequency, TF over GST control)","1.67 fold enrichment (6-mer frequency, TF over GST control)","1.55 fold enrichment (6-mer frequency, TF over GST control)","1.58 fold enrichment (6-mer frequency, TF over GST control)"
